SMILES strings stand for the structures. About 83,000 compounds went through this panel and 20% of them were active in at least one assay; those are over-represented in the sample as a whole.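 Growth was measured after 48 h exposure to one concentration of compound in 96-well plates. Values under 10 count as active.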 Unmarked numbers belong to inactive results. Calls of active or inactive are those of the source.

The record followed here is PubChem BioAssay (NCI).

Common to all, as to test: NCI-60 one-dose screen, 48 h (100 = growth as untreated, 0 = no growth, -100 = all killed)
One test relates to NCI-H23 lung. The note with it: 10 µM unless noted.
For the next test, the system named is HOP-62 NSCLC. The note with it: 10 µM unless noted.
A further test relates to NCI-H460 lung. The note with it: 10 µM unless noted.
In another test the test system is A549/ATCC NSCLC. The note with it: 10 µM unless noted.
A further test concerns 786-0 renal. The note with it: 10 µM unless noted.
The next test concerns COLO 205 colon. The note with it: 10 µM unless noted.
A further test deals with HOP-92 NSCLC. The note with it: 10 µM unless noted.
The subject of a further test is NCI-H522 lung. The note with it: 10 µM.
For another test, the system named is NCI-H226 lung. The note with it: 10 µM.
In a further test the test system is NCI-H322M lung. The note with it: 10 µM unless noted.

On to `CCC(=O)Nc1nnc(Cc2ccc(OC)c(OC)c2)s1`, for which the growth in the test on NCI-H23 lung is 60.4%; in the test with HOP-62 NSCLC it was -67.2% (active); with NCI-H460 lung, -43.7% (active); with A549/ATCC NSCLC it was -55% (active); in the test on 786-0 renal, 9.21% (active); in the test on COLO 205 colon, 28.2%.

On to `Cc1cc(NS(=O)(=O)c2ccc(NC(=O)COc3ccc(-c4cc5ccccc5[nH]4)cc3)cc2)no1`, for which the growth in the test on NCI-H23 lung was 22.4%; in the test with HOP-62 NSCLC, -11.3% (active); in the test with NCI-H460 lung it was 9.1% (active); with HOP-92 NSCLC it was 5.04% (active); with A549/ATCC NSCLC, 30.1%; in the test on 786-0 renal, 2.3% (active). The growth in the test on COLO 205 colon was -50.5% (active).

As for `CN(C)c1ccc(/C=C(\C#N)c2cc3ccccc3n2C)cc1`, the growth is 34.6% in the test on NCI-H23 lung; 62.1% in the test with HOP-62 NSCLC; 5.38% (active) in the test with NCI-H460 lung; 72.5% in the test with HOP-92 NSCLC; 24.6% in the test on A549/ATCC NSCLC; 38.6% with 786-0 renal. Moreover, the growth in the test with COLO 205 colon is -17.2% (active).

Turning to `Nc1nc2c(s1)CCc1c-2c(Br)n(Cc2ccccc2)c1Br`, the growth is 91.8% with NCI-H23 lung; 64.9% with HOP-62 NSCLC; 98.2% with NCI-H460 lung; -74.9% (active) in the test on NCI-H522 lung; 93.7% with A549/ATCC NSCLC; 102% in the test on 786-0 renal. The growth in the test with COLO 205 colon is 85.6%.

For `CCOC(=O)n1cc(C2=C(c3cn(C)c4ccccc34)COC2=O)c2ccccc21`, the growth in the test with NCI-H23 lung was 30%; with NCI-H460 lung, 3.7% (active); with HOP-92 NSCLC, 37.9%; in the test with A549/ATCC NSCLC, 22.6%; with 786-0 renal, 27.5%; with COLO 205 colon it was -31.2% (active).

For the compound `C[C@H]1C(=O)C23CCC1C[C@@]21O[C@@H]2C(C)(C)C=CC(=O)C23COC1=O`, the growth in the test with NCI-H226 lung was 94.2%; in the test on NCI-H322M lung, 105%; in the test on HOP-62 NSCLC, 101%; in the test with NCI-H460 lung, 101%; with HOP-92 NSCLC, 114%; with NCI-H522 lung, 93.2%. The growth is 83.9% with A549/ATCC NSCLC, 109% in the test on 786-0 renal and 105% in the test with COLO 205 colon.

`Clc1ccc2c(N3CCN(c4ccnc(NC5CCCCC5)n4)CC3)ccnc2c1`: the growth was 80.7% in the test with NCI-H226 lung; 98.8% with NCI-H322M lung; 51.7% in the test with HOP-62 NSCLC; 32% in the test on NCI-H460 lung; 40.6% in the test on HOP-92 NSCLC; 71.3% in the test with NCI-H522 lung. For the same compound, the growth in the test with A549/ATCC NSCLC was 54.4%; in the test on 786-0 renal it was 49.4%; in the test with COLO 205 colon, -1.41% (active).

In the case of `COc1ccc2c(c1)c(=O)oc1c(C)c(OCC(C)=O)ccc12`, the growth is 104% in the test with NCI-H226 lung; 105% in the test with NCI-H322M lung; 118% in the test on HOP-62 NSCLC; 103% in the test with NCI-H460 lung; 89.7% in the test with NCI-H522 lung; 85.1% with A549/ATCC NSCLC. The growth in the test on 786-0 renal is 101%; with COLO 205 colon it was 128%.

As to `N#Cc1c(O)c2c(c(O)c1C#N)C(=O)c1ccccc1C2=O`, the growth in the test with NCI-H226 lung is 87.8%; in the test on NCI-H322M lung, 38.4%; with HOP-62 NSCLC it was 59.8%; in the test on NCI-H460 lung, 22.7%; with HOP-92 NSCLC, 88.5%; in the test with A549/ATCC NSCLC it was 27.3%. Further, the growth is 90.9% in the test on 786-0 renal and -4.03% (active) in the test on COLO 205 colon.

Consider `CON=C1C[C@]2(C[C@@H]3C[C@@H](C/C=C(\C)C[C@@H](C)/C=C/C=C4\CO[C@@H]5[C@H](O)C(C)=C[C@@H](C(=O)O3)[C@]45O)O2)O[C@H](/C(C)=C/C(C)C)[C@H]1C`, for which the growth in the test on NCI-H226 lung was 72%; with NCI-H322M lung, 72.1%; in the test on HOP-62 NSCLC, 76.5%; with NCI-H460 lung it was 39.3%; in the test with HOP-92 NSCLC, 24.8%; with NCI-H522 lung, 50.5%. For the same compound, the results for the growth in the test on A549/ATCC NSCLC, in the test with 786-0 renal and with COLO 205 colon were 48.7%, 65.5% and 59.1%, respectively.

As for `COc1cc(NC(=O)COc2ccccc2)c(C(N)=O)cc1OC`, the growth in the test with NCI-H226 lung was 76.5%; with NCI-H322M lung, 40.1%; with HOP-62 NSCLC it was 30.5%; in the test on NCI-H460 lung, 7.91% (active); with NCI-H522 lung, -9.94% (active); in the test with A549/ATCC NSCLC, 20.5%. Also, the growth is 44.4% in the test on 786-0 renal and 8.28% (active) in the test on COLO 205 colon.

Take `C=CC(=O)N1CC2(CCC(n3nc(-c4ccc(Oc5ccccc5)cc4)c4c(N)ncnc43)CC2)C1`: the growth in the test with NCI-H226 lung was -77.7% (active); with NCI-H322M lung, 0.179% (active); in the test with HOP-62 NSCLC, -2.62% (active); with NCI-H460 lung it was -76.8% (active); in the test with HOP-92 NSCLC it was -66.4% (active); with A549/ATCC NSCLC it was -78.7% (active). The values for the growth with 786-0 renal and with COLO 205 colon were -87.7% (active) and -11.6% (active), respectively.

As for `O=C1/C(=C/c2ccc(Cl)cc2)CN(Cc2cn(CCCNc3ccnc4cc(Cl)ccc34)nn2)C/C1=C\c1ccc(Cl)cc1`, the growth with NCI-H226 lung is -81.4% (active); with NCI-H322M lung, -28.9% (active); in the test on HOP-62 NSCLC, -69.4% (active); in the test with NCI-H460 lung, -67.6% (active); in the test with HOP-92 NSCLC it was -65.3% (active); in the test on NCI-H522 lung, -92.8% (active). The growth in the test on A549/ATCC NSCLC is -62.9% (active); with 786-0 renal, -74.4% (active); with COLO 205 colon it was -61.3% (active).

Consider `COc1ccc(NC(=O)c2ccc3c(c2)nc(-c2ccc(Cl)cc2)n3-c2cc(C(C)(C)C)[nH]n2)cc1`, for which the growth in the test on NCI-H226 lung was 91.5%; with NCI-H322M lung it was 85.5%; in the test on HOP-62 NSCLC, 106%; with NCI-H460 lung it was 101%; with NCI-H522 lung, 73.7%; with A549/ATCC NSCLC, 79.7%. The growth with 786-0 renal was 87.6%.

For the compound `Cn1c2ccc(Cl)cc2c2nn(C(=O)c3ccccc3)c(=O)nc21`, the growth was 93.7% with NCI-H226 lung; 106% in the test on NCI-H322M lung; 101% with HOP-62 NSCLC; 105% in the test on NCI-H460 lung; 101% in the test on NCI-H522 lung; 113% with A549/ATCC NSCLC. Moreover, the growth in the test with 786-0 renal is 113%; with COLO 205 colon, 123%.
